# From PubChem
# Pf Dd2 growth: inhibitors of Plasmodium falciparum Dd2 growth; AID 1159554; P. falciparum Dd2 growth, SYBR Green, 72 h; active compounds read low; activity change, % at 10 µM; 94,000 compounds, 2.3% hits; in the data active = activity change below about -80%; inconclusive = no clear call, values can overlap the other calls
# C diff HTS: C. difficile growth inhibition. Clostridium difficile clinical isolate growth, OD600, 24 h; active compounds read low. growth activity, negative = inhibition, % at 16 µg/mL (by protocol). 86,000 compounds, 0.25% hits. AID 1259249;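 active = mean growth activity at or below -80% and every replicate also at or below -80%; inconclusive = mean at or below -80% but some replicate above -80%; inactive = mean growth activity above -80%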;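 note: 0% = DMSO wells and -100% = levofloxacin 16 µg/mL wells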
# T cruzi growth-1: inhibitors of T. cruzi proliferation; inhibition, % at 8.34 µM; 77,000 compounds, 5.9% hits; T. cruzi beta-gal in NIH3T3, GalScreen luminescence, 90 h;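 active = mean inhibition above about 93%, with at least 55% of replicates each passing it, limit read from the data, passing the limit was not always enough; inconclusive = only one of those two conditions holds; inactive = neither condition holds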
# T cruzi growth-2: Trypanosoma cruzi proliferation inhibition | shares compounds with T cruzi growth-1 | T. cruzi beta-gal in NIH3T3, GalScreen luminescence, 90 h | inhibition, % at 8.35 µM | 5,600 compounds, 72% hits | AID 651739;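 active = mean replicate inhibition above about 95% and at least 55% of replicates individually reaching it, limit read from the data; inconclusive = only one of the two criteria is met; inactive = neither criterion is met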
# T cruzi growth-3: Trypanosoma cruzi proliferation inhibition; 5,600 compounds, 21% hits; inhibition, % at 2.09 µM; AID 651740; shares compounds with T cruzi growth-1; T. cruzi beta-gal in NIH3T3, GalScreen luminescence, 90 h;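 active = mean inhibition above about 95%, with at least 55% of replicates also reaching it, limit read from the data; inconclusive = meets just one of the two conditions; inactive = meets neither condition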;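 note: plate controls were neutral control median for no effect and positive control median for full effect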
# 3T3 cytotox: cytotoxicity in mouse NIH/3T3 fibroblasts | NIH/3T3 viability, CellTiter-Glo ATP luminescence, 90 h | cytotoxicity (signal decrease), % at 8.35 µM | AID 651742 | 5,600 compounds, 14% hits | shares compounds with T cruzi growth-1;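 active = mean signal decrease across replicates above about 35% based on untreated-well scatter, with enough replicates individually passing, limit read from the data; inconclusive = no rule stated though some were filed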;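 note: 0% = median of neutral control wells and 100% = median of positive control wells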
# NIH3T3 tox 2: NIH/3T3 (mouse) viability loss. shares compounds with T cruzi growth-1. NIH/3T3 viability, CellTiter-Glo ATP luminescence, 90 h. inhibition, % at 24.9 µM. 5,600 compounds, 56% hits. AID 651744;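 active = mean loss of cell viability signal at or above a set limit, and enough replicates individually reaching it; inconclusive = meets only the mean limit or only the replicate share; inactive = meets neither condition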;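 note: 0% = median of neutral control wells and 100% = median of positive control wells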
# Active calls of the source: *; ? = inconclusive; / = no result shown. Compounds with a hit are over-represented: about 6.7% of the library has one in this group of screens.
SMILES,Pf Dd2 growth,C diff HTS,T cruzi growth-1,others
Cc1noc(C)c1NC(=O)N(C)C[C@H]1OCCCC[C@@H](C)Oc2ccc(NS(C)(=O)=O)cc2C(=O)N([C@H](C)CO)C[C@H]1C,-3,0,33,
C[C@@H]1CN([C@@H](C)CO)S(=O)(=O)c2ccc(C#Cc3ccc(F)cc3)cc2O[C@H]1CN(C)S(=O)(=O)c1ccc(F)cc1,-68,3,115*,T cruzi growth-2=103*;T cruzi growth-3=116*;3T3 cytotox=?;NIH3T3 tox 2=55*
COc1ccc2c3c([nH]c2c1)[C@@H](CO)NCC31CN(Cc2ccccc2F)C1,-71,12,/,
COCC(=O)N1CC2(CCN(Cc3cncnc3)CC2)c2c(n(C)c3cc(OC)ccc23)[C@@H]1CO,-56,/,/,
O=C(C[C@@H]1CC[C@@H]2[C@H](COC[C@H](O)CN2C(=O)Cc2ccccc2)O1)NC1CCCC1,1,1,-39,
C[C@H](CO)N1C[C@H](C)[C@@H](CN(C)S(=O)(=O)c2ccc(Cl)cc2)OCCCC[C@H](C)Oc2ccc(NC(=O)Nc3ccc(F)cc3)cc2C1=O,-26,11,88,
C[C@H](CO)N1C[C@H](C)[C@H](CN(C)CC2CC2)Oc2ccc(NC(=O)CCCCCC(=O)Nc3ccccc3N)cc2CC1=O,-24,-5,76,
CC(C)C#Cc1ccc2c(c1)O[C@@H](CN(C)C(=O)C1CCC1)[C@@H](C)CN([C@H](C)CO)S2(=O)=O,-44,/,80,
Cc1ccc(S(=O)(=O)Nc2ccc3c(c2)C(=O)N([C@H](C)CO)C[C@@H](C)[C@@H](CN(C)C(=O)C2CCCCC2)OCCCC[C@@H](C)O3)cc1,-69,-4,95,
C[C@H](O)C#Cc1ccc2c(c1)O[C@@H](CN(C)C(=O)c1ccccc1)[C@H](C)CN([C@@H](C)CO)S2(=O)=O,-15,-1,5,
O=C(C[C@@H]1CC[C@H]2[C@@H](COC[C@@H](O)CN2S(=O)(=O)c2ccc(Cl)cc2)O1)NCc1ccc(Cl)c(Cl)c1,-1,/,88,
C[C@@H]1CCCCO[C@H](CN(C)Cc2ccc(Cl)c(Cl)c2)[C@@H](C)CN([C@@H](C)CO)C(=O)c2cc(N(C)C)ccc2O1,-79,/,106*,T cruzi growth-2=100*;T cruzi growth-3=106*;3T3 cytotox=15;NIH3T3 tox 2=106*
COc1ccc2c3c([nH]c2c1)[C@@H](CO)N(Cc1ccc(F)cc1)CC31CN(Cc2ccccn2)C1,?,8,/,
CN(C)C(=O)c1cccc(-c2ccc3c(c2)[C@@H]2[C@@H](CCN2C(=O)c2cccnc2)[C@@H](CO)N3)c1,4,11,41,
C[C@H](CO)N1C[C@H](C)[C@H](CN(C)S(=O)(=O)c2ccc(F)cc2)Oc2cc(C3=CCCC3)ccc2S1(=O)=O,-30,14,118*,T cruzi growth-2=108*;T cruzi growth-3=78;3T3 cytotox=37*;NIH3T3 tox 2=24*
C[C@H](CO)N1C[C@H](C)[C@@H](CN(C)C(=O)Nc2ccccc2)OCc2ccccc2-c2ccccc2C1=O,17,/,54,
C[C@H](CO)N1C[C@H](C)[C@@H](CN(C)C(=O)c2ccccc2)OCCCC[C@H](C)Oc2ccc(NC(=O)Nc3ccc(C(F)(F)F)cc3)cc2C1=O,58,-1,-56,
CCCN(C)C[C@@H]1OCCCC[C@H](C)Oc2ccc(NC(=O)C3CCCCC3)cc2C(=O)N([C@@H](C)CO)C[C@@H]1C,-83*,9,112*,T cruzi growth-2=96*;T cruzi growth-3=71;3T3 cytotox=10;NIH3T3 tox 2=24
CCC(=O)Nc1ccc2c(c1)C(=O)N(C)[C@H]1CC[C@H](CC(=O)NCCc3ccccc3)O[C@@H]1CO2,8,-3,-51,
C[C@H]1CN([C@@H](C)CO)C(=O)c2cccc(NC(=O)Nc3ccc(F)cc3)c2O[C@@H]1CN(C)Cc1ccc(Oc2ccccc2)cc1,-21,/,?,T cruzi growth-2=103*;T cruzi growth-3=85;3T3 cytotox=5;NIH3T3 tox 2=37*
COc1ccc2c3c([nH]c2c1)[C@H](CO)N(C(=O)Nc1cccc(F)c1)CC31CN(S(=O)(=O)c2cccc(C)c2)C1,-51,0,/,
CCC(=O)Nc1ccc2c(c1)OC[C@H](C)N(CCc1ccccc1)C[C@@H](C)[C@@H](OC)CN(C)C2=O,-44,/,40,
O=C(Nc1ccccc1)N1CCCCN2[C@H](C1)[C@@H](c1ccc(Br)cc1)[C@@H]2CO,27,5,53,
COc1ccccc1C#Cc1ccc([C@H]2[C@H](C#N)N(C(=O)C3CC3)[C@H]2CO)cc1,-37,5,95,
